Experimental data published in PubChem BioAssay AID720650 (Broad Institute, 2013).
A number with no mark means an inactive call. Active and inactive are the calls of the source. How the calls were made is not given here.

Assay: C difficile toxins, biochemical counterscreen, UDPG substrate absence, confirmatory dose response (AID 720650)
Conditions: series mostly up to 19.5 µM; activity change, negative = inhibition: at the top concentration

Row | SMILES | activity change, negative = inhibition | AC50
1 | COCC#Cc1ccc2c(c1)O[C@H](CN(C)C(=O)CC1CC1)[C@@H](C)CN([C@H](C)CO)S2(=O)=O | -2.37% | 
2 | O=C(c1cn(-c2ccccc2)nc1-c1ccncc1)n1nnc2ccccc21 | -3.97% | 
3 | Cc1[nH]nc(-c2ccc(O)cc2O)c1Oc1ccccc1 |  | 14.6 µM (active)
4 | O=C(NCCc1ccc(Cl)cc1)C1CCN(S(=O)(=O)c2ccc(Br)s2)CC1 | -4.2% | 
5 | CCCCn1c(-c2ccccc2C)nc2cc3[nH]c(=O)c(C(C)C)nc3cc21 | -15.5% | 
6 | O=c1[nH][nH]c(=O)c2c1[nH]c(=S)n2Cc1ccccc1 | -10.1% | 
7 | Cc1ccc(/C=C/c2onc(C)c2S(=O)(=O)N2CCC(C(=O)N3CCCCC3)CC2)cc1 | -13.5% | 
8 | Cc1nn(C2CC(O)C(O)C(CO)O2)c(=O)[nH]c1=O (stereo not drawn) | -11.3% | 
9 | CCCNC(=O)N1CC[C@@H]2[C@H]1c1cc(-c3ccccc3)ccc1N(C)[C@H]2CO |  | 3.8 µM (active)
10 | CCOC(=O)Cn1c(C(F)(F)F)nc2nc(Cl)c(Cl)nc21 | -4.43% | 
11 | O=C(N/N=C/c1ccc(O)cc1)NC12CC3CC(CC(C3)C1)C2 |  | 11.2 µM (active)
12 | O=C(CCC(=O)N1CCSc2ccccc21)Nc1cccc(F)c1 | -8.2% | 
13 | CCOC(=O)c1[nH]nc(-c2cc(CC)c(O)cc2O)c1-c1cscn1 | -9.39% | 
14 | Cc1cccc(/C=C/c2onc(C)c2S(=O)(=O)N2CCC(C(=O)N3CCCCCC3)CC2)c1 | 0.513% | 
15 | CNC(=O)N(O)C1N(/N=C/c2cccs2)C(=S)SC1(C)C (stereo not drawn) |  | > 39 µM
16 | CCOC(=O)Nc1ccc(OC(=O)Oc2ccc(NC(=O)OCC)cc2)cc1 |  | > 39 µM
17 | O=C(/C=C/c1ccccc1)Nc1cccnc1Cl |  | > 39 µM
18 | CC(=O)C(Sc1nccc(-c2cccs2)n1)C(C)=O |  | 9.69 µM (active)
19 | ON=C1c2ccccc2-c2ccc(O)cc21 |  | 7.21 µM (active)

Row | SMILES | activity change, negative = inhibition | AC50
20 | COc1cc2[nH]c(=S)nc(NCCC(C)C)c2cc1OC | -22.8% | 
21 | Cc1ccc(S(=O)(=O)Oc2cccc(/C=N/Nc3ccc(C(=O)O)cc3)c2)cc1 |  | > 39 µM
22 | COc1cc(/C=C/C(=O)OCC(=O)c2ccc[nH]2)ccc1O | -4.17% | 
23 | COc1cc2nncc(SC)c2cc1OC | -3.57% | 
24 | COC(=O)c1ccc(OC(=O)c2ccc(OC)cc2)c(OC)c1 | 5.2% | 
25 | CCCNC(=O)C1(C)CCCN(C(=O)c2ccccc2OC(F)(F)F)C1 (stereo not drawn) | -5.78% | 
26 | COc1ccc(C(CNC(=O)c2oc3ccc(OC)cc3c2C)N2CCCC2)cc1 (stereo not drawn) |  | > 39 µM
27 | O=c1onc(-c2ccccc2)n1Cc1ccc([N+](=O)[O-])cc1 | -8.73% | 
28 | CNc1cncc(-c2ccc(O)cc2)n1 |  | 11.7 µM (active)
29 | CSc1nc2c(c(=O)[nH]c(=O)n2C)n1Cc1ccccc1 | -0.889% | 
30 | C[C@H](CO)N1C[C@H](C)[C@@H](CN(C)C(=O)Nc2ccc(C(F)(F)F)cc2)Oc2c(NS(=O)(=O)c3ccccc3)cccc2C1=O |  | > 39 µM
31 | COc1cc(O)ccc1C(=O)CCc1ccc(O)cc1 |  | 10.7 µM (active)
32 | Cc1ccc(C2=NS(=O)(=O)N(C)C(C(=O)NC(C)c3ccccc3)=C2)cc1 (stereo not drawn) | -6.45% | 
33 | Nc1nnn(CC(=O)N/N=C/c2ccc(O)cc2)n1 |  | 16.5 µM (active)
34 | O=C(Nc1nnc(C(F)(F)F)s1)c1ccc(Br)s1 |  | 8.05 µM (active)
35 | CN1C(=O)CSc2ccc(NC(=O)N3CCc4ccccc43)cc21 |  | 20.2 µM (active)
36 | COc1ccc(NC(=O)CN(C)C(=O)c2cccc(NS(=O)(=O)c3ccc(Br)cc3)c2)cc1 | -3.88% | 
37 | CSc1nc(Cl)cc(Nc2ccc(O)cc2)n1 | -7.48% | 
38 | Cc1ccc(S(=O)(=O)Oc2ccc(/C=N/NC(=O)c3nn(C)cc3[N+](=O)[O-])cc2)cc1 | -0.306% | 
